Test results from PubChem BioAssay (Tox21).
Results filed as inconclusive are left out. Some structures have more than one record in an assay (separate samples or runs), and their calls can disagree. Activity calls are given as the source filed them. The call rests on the fitted dose curve.

Target: 5-hydroxytryptamine receptor 2A (Homo sapiens) (UniProt P28223)
Assay: 5-hydroxytryptamine receptor 2A (HTR2A) small molecule agonists, cell-based qHTS assay (AID 1963587); further: nearly all actives have a fitted effect of over 30% in size
Conditions: HTR2A-CHO cells, calcium flux fluorescence, agonist mode; series mostly up to 76.8 µM; activation: at the top concentration
Excerpt: National Center for Advancing Translational Sciences [NCATS]
Division of Preclinical Innovation [DPI]
U.S. Environmental Protection Agency [EPA]
National Institutes of Environmental Health Sciences [NIEHS]
National Toxicology Program [NTP]
U.S. Food and Drug Administration [FDA]
The HTR2A receptor is a subtype of the 5-HT2 receptor that belongs to the serotonin receptor family and is a G protein-coupled receptor (GPCR). The HTR2A-CHO cell line stably expressing human 5-hydroxytryptamine receptor 2A (HTR2A) can be used for screening agonists of interactions between 5-HT2 and its ligands. The HTR2A-CHO calcium flux assay is a homogeneous fluorescence-based assay for detecting the intracellular calcium level using FDSS kinetic plate reader system.
HTR2A-CHO cells were dispensed at 2000 cells/3uL/well in 1536-well black-clear bottom plates using a Multidrop Dispenser. After the assay plates were incubated at a 37 C/5% CO2 incubator for 18 h, 3 uL of Dye Loading Buffer was transferred to the assay plate by a Flying Reagent Dispenser. The assay plates were incubated at 37 C for 1h. For agonist mode, 23 nL of compounds dissolved in DMSO, positive controls or DMSO only was transferred to the assay plate by a pin tool. The fluorescence intensity in the plates was measured using FDSS 7000EX kinetic plate reader for 2 min at 1 sec intervals.
On the % scale 0 is the no-effect control and ±100 the full control effect; potency means the concentration at half of the fitted maximal effect.

5-hydroxytryptamine receptor 2A (Homo sapiens), sequence (P28223 whole entry, looked up): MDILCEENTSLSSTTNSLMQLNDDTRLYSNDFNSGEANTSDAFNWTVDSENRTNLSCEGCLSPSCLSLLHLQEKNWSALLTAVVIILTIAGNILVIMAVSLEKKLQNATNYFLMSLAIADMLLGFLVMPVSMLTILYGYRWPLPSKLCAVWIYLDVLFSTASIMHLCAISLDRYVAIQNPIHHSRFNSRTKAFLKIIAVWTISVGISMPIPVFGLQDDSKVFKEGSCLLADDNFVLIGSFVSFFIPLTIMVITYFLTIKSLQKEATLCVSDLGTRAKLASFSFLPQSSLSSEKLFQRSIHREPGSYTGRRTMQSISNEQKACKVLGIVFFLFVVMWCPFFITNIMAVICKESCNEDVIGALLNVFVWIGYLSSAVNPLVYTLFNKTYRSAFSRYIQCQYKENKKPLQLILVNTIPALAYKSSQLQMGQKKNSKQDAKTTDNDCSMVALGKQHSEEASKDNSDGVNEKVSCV

Compound	activation	Potency
Cc1ncc(C[n+]2csc(CCO)c2C)c(N)n1	1.94% (inactive)	
O=[N+]([O-])c1cccc2cccc([N+](=O)[O-])c12	-3.29% (inactive)	
CSCCCN=C=S	1.38% (inactive)	
CCCCn1cc[n+](C)c1 (tested in a mixture with another compound)	-0.436% (inactive)	
O=C1c2ccccc2C(=O)C1C(=O)C(c1ccccc1)c1ccc(Cl)cc1 (stereo not given)		49 µM (active)
Cc1cc(C)nc(Nc2ccccc2)n1	-0.652% (inactive)	
Cn1[nH]nnc1=S	-1.7% (inactive)	
Cc1cc(Cl)ccc1O[C@H](C)C(=O)O	-3.01% (inactive)	
CCOC(=O)COc1ccc(Cl)cc1Cl	-3.42% (inactive)	
Cc1c(COC(=O)[C@@H]2[C@H](/C=C(\Cl)C(F)(F)F)C2(C)C)cccc1-c1ccccc1		38 µM (active) and inactive
NC(=S)C(N)=S	3.27% (inactive)	
CCOP(=S)(OCC)SCCS(=O)(=O)CC	-2.52% (inactive)	
CC(C)NCC(O)c1ccc([N+](=O)[O-])cc1 (stereo not given)	14.8% [at 35.6 µM] (inactive)	
Cn1c(CCCC(=O)O)nc2cc(N(CCCl)CCCl)ccc21	-1.63% [at 35.6 µM] (inactive)	
Cc1ccc(N(SC(F)(Cl)Cl)S(=O)(=O)N(C)C)cc1		49 µM (active)
ClC(Br)Br	4.36% (inactive)	
Nc1ccc(N=Nc2ccccc2)cc1	-5.4% (inactive)	
CN(C)C(=S)[S-].CN(C)C(=S)[S-].[Cu+2]	16.6% [at 15.9 µM] (inactive)	
Oc1ccc(C2(c3ccc(O)cc3)c3ccccc3-c3ccccc32)cc1	15.1% (inactive)	
CN1CCC(O)(c2ccc(F)cc2)C(C(=O)c2ccc(F)cc2)C1 (stereo not given)	-4.15% [at 35.6 µM] (inactive)	

Compound	activation	Potency
CC1(C)CCC(Cc2ccc(Cl)cc2)C1(O)Cn1cncn1 (stereo not given)		49 µM (active)
Oc1ccc([C@H]2CNCc3c2ccc(O)c3O)cc1O		9.52 µM (active)
ClC(Cl)=C(Cl)Cl	-1.12% (inactive)	
COC(N)=O	-2.97% (inactive)	
CCOC(C(=O)OCCN(C)C)(c1ccccc1)c1ccccc1	-10.2% [at 35.6 µM] (inactive)	
COP(=O)(OC)SCn1c(=O)oc2cc(Cl)cnc21	-2.4% (inactive)	
O=[N+]([O-])c1cc(C(F)(F)F)c(Cl)c([N+](=O)[O-])c1Cl	-14.6% (inactive)	
O=[Se]=O	-0.907% [at 35.6 µM] (inactive)	
C[C@H](CN1CCOCC1)C(C(=O)N1CCCC1)(c1ccccc1)c1ccccc1	-3.48% (inactive)	
O=NN1CCN(N=O)CC1	3.82% (inactive)	
Oc1cc(Cl)c(Cl)c(Cl)c1	7.55% (inactive)	
O=S1(=O)OC(c2cc(Br)c(O)c(Br)c2)(c2cc(Br)c(O)c(Br)c2)c2ccccc21	-8.27% (inactive)	
C#CCC1=C(C)C(OC(=O)C2C(C=C(C)C)C2(C)C)CC1=O (stereo not given)	0.689% (inactive)	
CCC(C)Br (stereo not given)	-0.68% (inactive)	
O=C(NC(=O)c1c(F)cccc1F)Nc1cc(Cl)c(F)c(Cl)c1F	-1.37% (inactive)	
BrCC(Br)C1CCC(Br)C(Br)C1 (stereo not given)	4.75% (inactive)	
NP(N)(=O)NC(=O)c1ccc(F)cc1	1.17% [at 35.6 µM] (inactive)	
Cc1cc(=O)[nH]o1	2% (inactive)	
O=C(O)c1ccccc1C(=O)Nc1cccc2ccccc12	3.48% (inactive)	
BrCC(Br)(Br)Br	17.2% (inactive)	
